According to PubChem BioAssay AID1879 (The Scripps Research Institute Molecular Screening Center, 2009):
This is one part of the list. Unmarked numbers belong to inactive results. Active and inactive are the calls of the source. Rule as the data show it: active = inhibition above about 13%; inactive = the rest.

What follows are compounds tested on SARS coronavirus 3C-like protease (3CLpro) (assay: confirmation of SARS coronavirus 3C-like protease inhibitors, retest, confirmation, biochemical (AID 1879)). Conditions: QFRET protease activity assay, at 6 µM, active compounds read high.
With `CCCCNC(=O)N(O)C1N(/N=C/c2ccc(N(C)C)cc2)C(=S)SC1(C)C` (centres undefined) the inhibition was -0.44%.
For `O=C(NCc1ccccc1)c1ccc(S(=O)(=O)Nc2cccc(C(F)(F)F)c2)cc1`, the inhibition was 7.75%.
`Cc1ccc(C(=O)NCCN2CCOCC2)cc1C` showed an inhibition of 0.81%.
`CCC(C)(C)NC(=O)C(c1ccc(O)cc1)N(C(=O)Cn1nnc2ccccc21)c1ccc(NC(C)=O)cc1` (centres undefined) was tested, and the inhibition was 25.6% (active).
With `Cc1cccc2c1N(CCOc1ccccc1)C(=O)C2=O` the inhibition was 19.1% (active).
Work on `Cc1cccc(C(=O)Nc2nnc(Cc3c[nH]c4ccccc34)s2)c1` yielded an inhibition of 5.81%.
With `CC(C)c1ccc(N(C(=O)c2ccco2)C(C(=O)NC2CCCC2)c2cccnc2)cc1` (centres undefined) the inhibition was 47.8% (active).
In the case of `COC(=O)COc1cccc2c(=O)n(CC(=O)NCc3ccccc3)ccc12`, the inhibition is reported as 5.39%.
In the case of `COc1ccccc1N(C(=O)Cn1nnc2ccccc21)C(C(=O)NCc1ccco1)c1ccc(C)o1` (centres undefined), the inhibition is reported as 26.2% (active).
`O=C(c1cc(=O)c2ccccc2o1)N1CCN(c2ccccc2)CC1` showed an inhibition of 12.2%.
Compound `C=C(C)COc1ccc(-c2n[nH]c(C)c2-c2ccccc2)c(O)c1` has an inhibition of 5.95%.
`COC(=O)c1cc(NC(=O)Cc2ccccc2[N+](=O)[O-])ccc1Cl` was tested, and the inhibition was 15% (active).
`O=Cc1cn(Cc2ccccc2)nc1-c1cccnc1` was tested, and the inhibition was 47.9% (active).
In the case of `O=C1C(=O)N(CC2COc3ccccc3O2)c2ccccc21` (centres undefined), the inhibition is reported as 23.1% (active).
For `O=C(O)c1ccc(NC(=O)c2cn(-c3ccccc3)nc2-c2ccc(Cl)cc2)cc1`, the inhibition was 6.65%.
For `CC(=O)c1cc(-c2ccccc2)[nH]c1N1CCCC1`, the inhibition was 22.5% (active).
With `C[C@@]12C(=O)N(c3cccc(Br)c3)C(=O)N1[C@H](c1ccc(Cl)cc1)[C@@H]1C(=O)N(C3CCCCC3)C(=O)[C@@H]12` the inhibition was 15.9% (active).
Compound `CN1CCN(CC(=O)Nc2cccc([N+](=O)[O-])c2)CC1` has an inhibition of 1.01%.
Compound `Cc1ccc(OCC(=O)Nc2ccc(C(=O)O)cc2NC(=O)COc2ccc(C)c(C)c2)cc1C` has an inhibition of 8.89%.
